# Results published in PubChem BioAssay (EPA / NIEHS).
# Active and inactive are the calls of the source. The calls were made as follows: active = hit-call score of the fitted dose curve at least 0.9, where 1 is the maximum; inactive = score below 0.9.
# Experiment: APR_HepG2_MitoticArrest_72hr: Apredica 72-hour HepG2 Assay for Mitotic Arrest (AID 2282918)
# Conditions: high-content imaging, actives raise or lower the signal
# Experimental: APR_HepG2_72hr is a cell-based, multiplexed-readout assay that uses HepG2, a human liver cell line, with measurements taken at 72 hours after chemical dosing in a 384-well plate.APR_HepG2_MitoticArrest_72hr is one of 10 assay component(s) measured or calculated from the APR_HepG2_72hr assay. It is designed to make measurements of cell phenotype, a form of morphology reporter, as detected with fluorescence intensity signals by HCS Fluorescent Imaging technology.Data from the assay component APR_HepG2_MitoticArrest_72hr was analyzed into 1 assay endpoint. This assay endpoint, APR_HepG2_MitoticArrest_72hr, was analyzed with bidirectional fitting relative to DMSO as the negative control and baseline of activity. Using a type of morphology reporter, measures of protein for gain or loss-of-signal activity can be used to understand the signaling at the pathway-level as they relate to the gene . Furthermore, this assay endpoint can be referred to as a primary readout, because this assay has produced multiple assay endpoints where this one serves a signaling function. To generalize the intended target to other relatable targets, this assay endpoint is annotated to the cell cycle intended target family, where the subfamily is arrest.
# Cells were treated with dimethyl sulfoxide (DMSO) as a solvent control at a final concentration of 0.5% v/v or with compounds in DMSO with a resulting final DMSO concentration of 0.5% v/v. Compound treatment was done at concentrations of 0.39, 0.78, 1.56, 3.12, 6.24, 12.5, 25, 50, 100, and 200 uM in duplicate on each plate. Cells were treated with compounds for 1, 24, or 72 hr. Carbonyl […] m-chloro-phenylhydrazone (CCCP) and taxol were used as positive controls for mitochondrial function and cytoskeletal stability, respectively; DMSO served as the negative control for this experiment. Cells were fixed by the direct addition of 50 uL formaldehyde in Hank's Balanced Salt Solution (HBSS) to a final concentration of 3.7%. After incubation in the fixation medium for 30 min at room temperature (293-298 K), cells were rinsed twice with HBSS and treated with cell permeabilization buffer (16 uL of 0.5% Triton X-100) for 10 min at room temperature (293-298 K) before labeling. For mitochondrial membrane potential and mitochondrial measurements, pre-fixed cells were incubated with 50 uL of MitoTracker Red CMXRos (Invitrogen) at a concentration of 250 nM for 30 min before fixation. In the remaining cases, post-fixed cells were labeled by incubation with a multiplexed mixture of primary antibodies in HBSS for 60 min at room temperature (293-298 K) to detect immunoreactivity of c-Jun (1:500), phospho-histone H3 (1:100), phospho-histone H2A.x (1:200), p53 (1:400), alpha-tubulin (1:200) and Hoechst 33342 (2 ug/mL). Cells were labeled for multiplexed imaging on two separate plates: a) Hoechst 33342, MitoTracker Red, phospho-histone H3, and alpha-tubulin, and b) Hoechst 33342, phospho-histone H2A.x, and c-Jun. A final rinse with HBSS (50 uL) was performed before analysis. The primary and secondary antibodies for the proteins were phospho-histone H3 (rabbit anti-phospho-histone H3 and FITC-donkey anti-rabbit IgG), phospho-histone H2A.x (mouse anti-phospho-histone H2A.x and FITC-donkey anti-mouse IgG), c-Jun (rabbit anti-phospho-c-Jun and Cy3-donkey anti-rabbit IgG), p53 (sheep anti-p53 and Cy5-donkey anti-sheep IgG), alpha-tubulin (mouse anti-alpha-tubulin and Cy5-donkey anti-mouse IgG). These antibodies are available as the CellCiphr HepG2 assay kit (Millipore).Digital images of each well were captured using a Cellomics ArrayScan VTI (Thermo Scientific Cellomics) (0.8 NA objective, 0.63x optical coupler, and XF-93 filter set) at 20x magnification. The images were acquired using the autofocus feature of the ArrayScan instrument, which entails the following steps. First, the camera focuses on channel 1 (Hoechst 33342), where nuclei are identified. Second, a Z offset of 1 um is used for capturing mitochondria (MitoTracker Red). […]
SMILES,outcome,AC50
c1ccc2c(c1)Nc1ccccc1S2,inactive,
CCCCN(CCCC)SN(C)C(=O)Oc1cccc2c1OC(C)(C)C2,,54.1 µM (active)
CCOS(=O)(=O)OCC,inactive,
Cc1ccc([N+](=O)[O-])cc1C,inactive,
Nc1cc2c3c(c1)C(c1ccccc1)=N[C@@H](NC(=O)c1cccnc1)C(=O)N3CC2,inactive,
O=P(Oc1ccccc1)(Oc1ccccc1)Oc1ccccc1,,62 µM (active)
CC(C)(C)c1ccc(O)cc1,inactive,
CCNc1nc(Cl)nc(NC(C)(C)C)n1,inactive,
ClC1=C(Cl)C2(Cl)C3C(Cl)C(Cl)CC3C1(Cl)C2(Cl)Cl (stereo not given),,53.5 µM (active)
Cc1cccc(N)c1,inactive,
[N-]=[N+]=[N-],inactive,
COCCOCCO,inactive,
O=P1(N(CCCl)CCCl)NCCCO1 (stereo not given),inactive,
Nc1ccc2ccccc2c1,inactive,
Cc1ccc(O)cc1C,inactive,
Nc1ccc(Cl)cc1,inactive,
CC(Cl)(Cl)C(=O)O,inactive,
c1nc[nH]n1,inactive,
CCN(CC)c1ccccc1,inactive,
OCC1CO1 (stereo not given),inactive,

SMILES,outcome,AC50
O=[N+]([O-])c1ccccc1,inactive,
Cc1ccc(N)cc1N,inactive,
CCOP(=S)(Oc1ccc([N+](=O)[O-])cc1)c1ccccc1 (stereo not given),inactive,
ClC(Cl)c1ccccc1,inactive,
CCC(C)(C)c1ccc(O)cc1,,121 µM (active)
O=C(O)C(Cl)Cl,inactive,
CC(C)(C)OOC(C)(C)C,inactive,
CCCCN(CCCC)N=O,inactive,
CCC1(c2ccccc2)C(=O)N=C(O)NC1=O (stereo not given),inactive,
CCOC(=O)c1ccccc1C(=O)OCC,inactive,
CCCCc1ccccc1,inactive,
CN(C)C(=O)Cl,inactive,
ClC(Cl)(Cl)c1ccccc1,inactive,
O=[N+]([O-])c1ccc(Cl)c(Cl)c1,inactive,
c1ccc(OP(Oc2ccccc2)Oc2ccccc2)cc1,,113 µM (active)
CCCCCCCc1ccc(O)cc1,inactive,
CCCN(CCC)c1c([N+](=O)[O-])cc(C(C)C)cc1[N+](=O)[O-],,31.6 µM (active)
CCOP(=S)(OCC)SCSCC,inactive,
CCOc1ccc(C(C)(C)COCc2cccc(Oc3ccccc3)c2)cc1,,66.6 µM (active)
CC(Cc1ccc(OCC(=O)O)cc1)NCC(O)c1csc(C(F)(F)F)n1 (stereo not given),inactive,
